PubChem BioAssay (NCI)
The panel holds about 83,000 compounds, 20% with a hit somewhere; the sample as a whole holds those more often.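 Note: values are percent growth. 100 is the growth of untreated cells, values between 100 and 0 indicate rising inhibition; between -100 and 0 indicates cell death.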 Activity calls are given as the source filed them. The calls were made as follows: active = growth percent below 10; inactive = the rest.

Tested on: HL-60(TB) leukemia
Experiment: NCI-60 one-dose screen, 48 h (100 = growth as untreated, 0 = no growth, -100 = all killed)
Details: 10 µM unless noted

**Q.** For `COc1ccc(-c2nc(C(Cl)Cl)nc3cc(-c4ccccc4)nn23)cc1`, which growth is on record?
**A.** -7.77% (active)

**Q.** With `COc1ccccc1/C=C1\Oc2ccc(O)c(O)c2C1=O` as the compound, how does the growth read?
**A.** 76.1% (inactive)

**Q.** For `Clc1ccc2c(OCCCN3CCOCC3)c3oc4ccccc4c3nc2c1`, which growth is on record?
**A.** 42.1% (inactive)

**Q.** With `CCCCSC1=C(Cl)CN(c2ccccc2)C1=O` as the compound, how does the growth read?
**A.** 105% (inactive)

**Q.** With `CCOC(=O)c1c(N)c(C#N)cn1Cc1ccc(Cl)cc1Cl` as the compound, how does the growth read?
**A.** 60.6% (inactive)

**Q.** How did the growth turn out when `O=C(NCCNc1cc(-c2cn(-c3ccccc3)nc2-c2cccc(O)c2)ccn1)Nc1ccc(Cl)c(C(F)(F)F)c1` was run?
**A.** 84.2% (inactive)

**Q.** How did the growth turn out when `O=C1CC(=O)N2CSCN(C(c3ccccc3)c3nc4ncncc4[nH]3)C2=N1` (centres undefined) was run?
**A.** 118% (inactive)

**Q.** How did the growth turn out when `CC/C(=C/c1cc(OC)ccc1O)c1ccc2cc(OC)ccc2[o+]1` was run?
**A.** 6.9% (active)

**Q.** How did the growth turn out when `COc1ccc(/C=N/NC(=O)c2cn(C3CC3)c3c(OC)c(N4CC5CCCNC5C4)c(F)cc3c2=O)cc1` (centres undefined) was run?
**A.** 80.6% (inactive)

**Q.** `NC(N)=Nc1ccc(Oc2cccc(Nc3ccc(Br)c(C(F)(F)F)c3)c2)cc1` was tested. Which growth did it give?
**A.** -50.3% (active)

**Q.** `CCCn1cnc2c(c1=N)C(c1ccc(OC)cc1)c1sc3c(CC)cccc3c1O2` (centres undefined) was tested. Which growth did it give?
**A.** -12.9% (active)

**Q.** For `N#C/C(=C\c1ccc(-c2ccc(Cl)cc2)o1)C(=O)Nc1ncc(Cc2ccc(Br)cc2)s1`, which growth is on record?
**A.** 50% (inactive)

**Q.** `COc1ccc(-c2nc3cc(Cl)c(Cl)cc3n2CC(=O)N=Nc2c(O)[nH]c3ccc(Br)cc23)cc1` was tested. Which growth did it give?
**A.** 80.2% (inactive)

**Q.** `Nc1ncc(-c2ccc3ncnc(N4CCc5cc(F)c(F)cc54)c3c2)cn1` was tested. Which growth did it give?
**A.** 37.1% (inactive)
